In PubChem BioAssay (NCI) one finds growth inhibition data, which are given here for 20 molecules.

This is part of a sample that, as a whole, favours compounds with a hit. Of some 79,000 tested, about 15% had one in any assay. Unmarked numbers belong to inactive results. Calls of active or inactive are those of the source. Rule as the data show it: active = growth inhibition above about 70%; inactive = the rest.

Experiment [1] can be described thus: NCI Yeast Anticancer Drug Screen. Data for the rad50 strain (AID 155).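 Also: 0% = growth of vehicle-only cultures of the same strain.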 Particulars: S. cerevisiae rad50 strain growth inhibition; at 50.0 µM; hits give high values. In outline:
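DNA repair mutant yeast, compound exposure, growth read-out; inhibition is taken relative to vehicle.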

Experiment [2] in a line: NCI Yeast Anticancer Drug Screen. Data for the mec2-1 strain (AID 157). Particulars: S. cerevisiae mec2-1 strain, at 50.0 µM, hits give high values. In outline: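 Strain: mec2-1 (DNA repair/cell cycle alteration). Compound exposure, then growth measured; inhibition expressed relative to vehicle.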
A short description of experiment [3]: NCI Yeast Anticancer Drug Screen. Data for the sgs1 mgt1 strain (AID 161).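 Also: 0% = growth of cultures given vehicle only.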 The note with it: S. cerevisiae sgs1 mgt1 strain, at 50.0 µM, hits give high values. Put shortly:
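Genetically altered yeast, compound exposure, growth inhibition relative to vehicle.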

Experiment [4] in a line: NCI Yeast Anticancer Drug Screen. Data for the cln2 rad14 strain (AID 165).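 Also: 0% = growth equal to vehicle treated cultures.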 The note with it: S. cerevisiae cln2 rad14 strain, at 50.0 µM, hits give high values. In outline: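 Compounds are applied to the cln2 rad14 yeast strain, and growth is then compared with that of vehicle-treated cultures to give inhibition.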
The nature of experiment [5]: NCI Yeast Anticancer Drug Screen. Data for the bub3 strain (AID 167). The note with it: S. cerevisiae bub3 mutant strain, at 50.0 µM, hits give high values. Put shortly: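 In this screen, a yeast mutant lacking normal mitotic checkpoint function is challenged with compound. Relative growth versus vehicle gives the inhibition value.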
A short description of experiment [6]: NCI Yeast Anticancer Drug Screen. Data for the mlh1 rad18 strain (AID 175). The note with it: S. cerevisiae mlh1 rad18 strain growth inhibition; at 50.0 µM; hits give high values. Put shortly:
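Read-out is yeast growth inhibition, calculated against vehicle-only controls. The compound was applied to a strain engineered with DNA damage repair alterations.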

Turning to `Cc1c2cccc(Br)c2c[n+]2ccccc12`, the growth inhibition is 20.9% in experiment [1]; 18.4% in experiment [2]; 39% in experiment [3]; -21.4% in experiment [4]; 1.3% in experiment [5]; 31.1% in experiment [6].
`COc1ccc(-c2cc(C(=O)O)c3cc4ccccc4cc3n2)cc1Br`: the growth inhibition was 8.6% in experiment [1]; -15.9% in experiment [2]; 13.7% in experiment [3]; 24.3% in experiment [4]; 2.95% in experiment [5]; 10.9% in experiment [6].
Consider `O=C(c1ccccc1)[C@H]1Nc2ccc(Cl)cc2[C@H]2CCC[C@@H]12`, for which the growth inhibition in experiment [1] is -2.4%; in experiment [2], -30.2%; in experiment [3] it was 0.1%; in experiment [4], 10.2%; in experiment [5], -14.6%; in experiment [6], -17.1%.
Turning to `c1ccc(-c2cc(-c3ccccc3)nc(-c3ccncc3)c2)cc1`, the growth inhibition is -16.1% in experiment [1]; -35.3% in experiment [2]; 2.9% in experiment [3]; 13.8% in experiment [4]; 1.55% in experiment [5]; -63.7% in experiment [6].
Take `O=C(O)/C=C(\Br)C(=O)O`: the growth inhibition in experiment [1] is 16.1%; in experiment [2], -4.1%; in experiment [3] it was -1%; in experiment [4], -11.4%; in experiment [5], -5.4%; in experiment [6], 5.3%.
As for `COC(=O)C1(CC(=O)C2CC2)NC(=S)NC(=O)C1C#N` (stereo not given), the growth inhibition in experiment [1] was 13.2%; in experiment [2], -10.2%; in experiment [3], -12.3%; in experiment [4], -8.6%; in experiment [5], -21.4%; in experiment [6], 5.2%.
Take `O=[n+]1c2c(n([O-])c3cc(Cl)c(Cl)cc31)CCC2`: the growth inhibition in experiment [1] is 25.4%; in experiment [2], -2.4%; in experiment [3], 22.9%; in experiment [4] it was 5.05%; in experiment [5], 4%; in experiment [6], 28.4%.
Turning to `CSc1n[nH]c(NC(=O)c2ccccc2Cl)n1`, the growth inhibition is -0.9% in experiment [1]; 0.45% in experiment [2]; 1.5% in experiment [3]; -33.2% in experiment [4]; -3.1% in experiment [5]; 7.95% in experiment [6].
As to `CCCCC(CC)C(O)CC(C)=O` (stereo not given), the growth inhibition in experiment [1] is 39.1%; in experiment [2] it was 16.9%; in experiment [3] it was 25%; in experiment [4], -8.75%; in experiment [5] it was 14.2%; in experiment [6] it was 21.1%.
As for `COC1=CCC2=C(CCO2)C1`, the growth inhibition in experiment [1] is 5.3%; in experiment [2], 0.35%; in experiment [3], -6.9%; in experiment [4], -18.5%; in experiment [5], -7.1%; in experiment [6], 1.1%.
For the molecule `NC1=NC=N/C(=N\c2ccccn2)C1N` (stereo not given), the growth inhibition in experiment [1] is -13.3%; in experiment [2] it was -9.95%; in experiment [3], -5.4%; in experiment [4], -32.2%; in experiment [5], -11.2%; in experiment [6], -8.6%.
With `CCCNC(=O)Nc1ccccc1OCC`, the growth inhibition was -3.6% in experiment [1]; -5.55% in experiment [2]; -8.6% in experiment [3]; -68% in experiment [4]; 13.2% in experiment [5]; -5.25% in experiment [6].
As to `CCCC(P(=O)(c1ccccc1)c1ccccc1)[P+](CC)(c1ccccc1)c1ccccc1` (stereo not given), the growth inhibition in experiment [1] is 84.6% (active); in experiment [2], 78.2% (active); in experiment [3], 85.9% (active); in experiment [4] it was 54.6%; in experiment [5], 81.7% (active); in experiment [6], 77.8% (active).
For `COc1cc(Cc2nccc3cc(OC)c(OC)cc23)c(N=NN(C)C)cc1OC`, the growth inhibition is -14.2% in experiment [1]; -7.6% in experiment [2]; -4.9% in experiment [3]; 5.45% in experiment [4]; -10.4% in experiment [5]; 8.35% in experiment [6].
Regarding `CCC1CC(=O)NC(=O)NC1=O` (stereo not given), the growth inhibition is -4.6% in experiment [1]; 30.8% in experiment [2]; -3.75% in experiment [3]; 12.1% in experiment [4]; 7.2% in experiment [5]; 6.9% in experiment [6].
For `O=C(/C=C/c1cccc(O)c1)c1ccccc1`, the growth inhibition is 29.4% in experiment [1]; 8.25% in experiment [2]; 38.4% in experiment [3]; 59.8% in experiment [4]; -5.6% in experiment [5]; 92% (active) in experiment [6].
Turning to `Cc1ccc(/C=N/NC(=O)Cc2cccc3ccccc23)cc1`, the growth inhibition in experiment [1] was -1.75%; in experiment [2], 13.4%; in experiment [3], 32.9%; in experiment [4], -10.9%; in experiment [5] it was 17.1%; in experiment [6], 21.1%.
Take `Cn1cnc2cc(N3CCOCC3)c([N+](=O)[O-])cc2c1=O`: the growth inhibition was 17.4% in experiment [1]; 12% in experiment [2]; -0.7% in experiment [3]; 12.8% in experiment [4]; -1.9% in experiment [5]; 17.8% in experiment [6].
Consider `CC(=O)[O-].O=S(=O)(Nc1ncccn1)c1ccc(N=Cc2ccccc2O)cc1.O=S(=O)(Nc1ncccn1)c1ccc(N=Cc2ccccc2O)cc1.[Co+2]`, for which the growth inhibition in experiment [1] is 25.4%; in experiment [2], 23.2%; in experiment [3], 26.6%; in experiment [4] it was 27.7%; in experiment [5], 32.2%; in experiment [6] it was 25.1%.
With `CCOC(=O)N(C)Cc1ccc(Cl)cc1`, the growth inhibition in experiment [1] was 5.75%; in experiment [2] it was -1.1%; in experiment [3] it was 1.25%; in experiment [4], -26.2%; in experiment [5], -11.8%; in experiment [6], 21.4%.
